# Assay results as given in PubChem BioAssay (NCI).
# The panel holds about 83,000 compounds, 20% with a hit somewhere; the sample as a whole holds those more often.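 Plates (96-well) were seeded with cells, treated with compound at one concentration, and incubated for 48 hours before percent growth was determined.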 A number with no mark means an inactive call. The source made the active and inactive calls. How the source made its calls: active means growth percent below 10; inactive means the rest.
# Tested on: MOLT-4 leukemia
# Assay: NCI-60 one-dose screen, 48 h (100 = growth as untreated, 0 = no growth, -100 = all killed)
# Details: 10 µM unless noted
row,SMILES,growth
1,COc1cc(NC(=O)c2cccc(-c3cc(=O)c4c(OC)c(OC)c(OC)cc4o3)c2)cc(OC)c1OC,10.4%
2,COc1ccc(NC(=O)c2cccc(-c3cc(=O)c4c(O)c(OC)c(OC)cc4o3)c2)cc1,103%
3,CO[C@H]1/C=C/O[C@@]2(C)Oc3c(C)c(O)c4c(c3C2=O)C(=O)C(/C=N/N(c2ccccc2)c2ccccc2)=C(NC(=O)/C(C)=C\C=C\[C@H](C)[C@H](O)[C@@H](C)[C@@H](O)[C@@H](C)[C@H](OC(C)=O)[C@@H]1C)C4=O,3.36% (active)
4,C[C@@H]1C(=O)N(C[C@H](Cc2ccccc2)N(Cc2ccccc2)Cc2ccccc2)[C@]1(Cc1ccccc1)C(=O)OC(C)(C)C,63.8%
5,COc1cc(/C=C/C(=O)c2cccc(-n3cc(-c4ccc(Cl)cc4)[nH]c3=O)c2)cc(OC)c1OC,26.8%
6,COc1cc(-c2ccc(N=Nc3c(O)c(C(=O)Nc4ccccc4OC)cc4ccccc34)c(OC)c2)ccc1N=Nc1c(O)c(C(=O)Nc2ccccc2OC)cc2ccccc12,93.8%
7,CC/C=C/[C@@H]1C=C[C@@H]2CCC[C@H]2[C@@H]1CC[C@H](O)[C@H](C)N,-47.2% (active)
8,COc1ccc(C(=O)/C=C/c2cc3c(c(OC)c2)OCC(=O)N3)cc1,6.17% (active)
9,Nc1nc(N)c(-c2ccc(Cl)cc2)c(/C=C/c2ccc([N+](=O)[O-])cc2)n1,27.6%
10,C=C(Cl)COC(=O)C(C)(C)O,97.1%
11,O=C1Nc2ccccc2SC1C1SC(=S)N(Cc2ccccc2)C1=O (stereo not given),67.3%
12,COc1ccc(OC)c(Nc2nc3nonc3nc2Nc2cc(OC)ccc2OC)c1,88.8%
13,COc1cc2oc(-c3cccc(C(=O)Nc4ccc(C)cc4)c3)cc(=O)c2c(OC)c1OC,54.7%
14,O=C1c2ccccc2C2(c3ccc(O)cc3)c3ccccc3Oc3cccc1c32 (stereo not given),24.8%
15,COc1ccc(-c2cc(-c3cc(OC)ccc3OC)[nH]c(=O)c2C#N)cc1,44.3%
16,N[C@@H]1CCC[C@H]1NCCCCN1C(=O)c2cccc3cccc(c23)C1=O,30.8%
17,NC(=S)N/N=C/C(=O)O,44%
18,COC1=CC(c2ccc[nH]2)=N/C1=C\c1[nH]c(C)c(C(=O)OCCn2cc(CCC[C@@H]3Cc4cc(O)ccc4C4CC[C@]5(C)[C@@H](O)CC[C@H]5C43)nn2)c1C (stereo not given in full),62.1%

row,SMILES,growth
1,O=C1CSC(c2ccccc2)N1c1ccccc1 (stereo not given),107%
2,O=C1NCC(=O)N(Cc2ccco2)[C@H]1Cc1ccccc1,102%
3,O=C(Nc1cccc2[nH]c(C(F)(F)F)nc12)c1cc(Cl)ccc1Cl,17.9%
4,CCNCCNc1cc(-c2ccc(C(F)(F)F)cc2)c(C#N)c2nc3cc(Cl)c(Cl)cc3n12,-56.8% (active)
5,COc1cc(NC(=O)c2cccc(-c3cc(=O)c4c(O)c(OC)c(OC)cc4o3)c2)cc(OC)c1OC,72.8%
6,Cc1cc(C(c2ccccc2)c2ccccc2)ccc1NS(=O)(=O)c1ccccc1,59.7%
7,COc1ccc(-c2nc3sc4c(c3c(=O)[nH]2)CCCC4)c2ccccc12,14.2%
8,COc1ccc(OC)c(Nc2nc3nonc3nc2Nc2cccc(Br)c2)c1,3.8% (active)
9,O=C(O)CC1Sc2ccccc2NC1=O (stereo not given),92.5%
10,O=C(c1ccccc1)c1ccc(Cl)c([N+](=O)[O-])c1,11.9%
11,Nc1c(C(=O)Nc2ccccc2)sc2nc3c(cc12)CCCCCC3,18.3%
12,Clc1ccc2[nH]c3c(NCCCN4CCOCC4)ncnc3c2c1,53.5%
13,CN(C)c1ccc(/C=C/c2c(F)cccc2F)cc1,97.4%
14,COC(=O)CCCNC(=O)C(=O)c1c(O)c(O)c(C(C)C)c2cc(C)c(-c3c(C)cc4c(C(C)C)c(O)c(O)c(C(=O)C(=O)NCCCC(=O)OC)c4c3O)c(O)c12,8.94% (active)
15,CCOc1cccnc1/C=N/NC(N)=S,7.07% (active)
16,COc1ccc(/C(C)=N/NS(=O)(=O)c2ccc(C)cc2)cc1OC,98.2%
17,CCCCNC(=O)NS(=O)(=O)c1ccc(N2N=C(c3ccc(C)cc3C)CC2c2ccc(N(C)C)cc2)cc1 (stereo not given),48.4%
